Test results from PubChem BioAssay (Tox21).
A number with no mark means an inactive call. Results filed as inconclusive are left out. Entries that show only a call come without a potency. The source made the active and inactive calls. Unless noted, the call rests on the fitted dose curve; in most records, active means well fitted curve in the direction sought with a large enough effect in the repeat runs; inconclusive means weak or mixed curves; inactive means no such curve, though single readings can be large; an effect the other way counts as inactive or inconclusive.

Experiments:
[1] = qHTS assay to identify small molecule agonists of the hypoxia (HIF-1) signaling pathway - cell viability counter screen (AID 1224844; calls by dose curve; further: nearly all actives have a fitted effect of over 50% in size; further: potency means the concentration at half of the fitted maximal effect)
Procedure, shortened: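 Viability counter screen: HRE-bla ME-180 cells plated 5 hrs before compound addition, treated 17 hrs at 37C and 5% CO2, then CellTiter-Glo added after the FRET reporter read; luminescence after 30 min.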

[2] = qHTS assay to identify small molecule agonists of H2AX (AID 1224845; active means well fitted activation curve with a large enough effect in the signal ratio in the repeat runs, not every such curve was filed as active; the % refers to the signal ratio; further: potency means the concentration at half of the fitted maximal effect)
Procedure, shortened: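 Wild-type CHO-K1 cells, plated overnight, exposed 3hr at 37C to 15 concentrations (0.76% DMSO final). Lysed, then HTRF anti-pH2AX (S139) cryptate and anti-H2AX-d2 antibodies, 24 hr room temperature; 665/620 nm emission read.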

[3] = qHTS assay to identify small molecule agonists of H2AX - cell viability counter screen (AID 1224847; calls by dose curve; further: nearly all actives have a fitted effect of over 30% in size; further: potency means the concentration at half of the fitted maximal effect)
Procedure, shortened: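 Viability of CHO-K1 (wild type) cells after 3 hr compound exposure was measured by CellTiter-Glo luminescence.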

[4] = qHTS RealTime-Glo MT Cell Viability Assay in HepG2 cells - 24 hour (AID 1224867); further: nearly all actives have a fitted effect of over 50% in size; further: potency means the concentration at half of the fitted maximal effect
Procedure, shortened: (§1)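 Cell number in HepG2 cultures estimated from NanoLuc luminescence generated by metabolic reduction of a prosubstrate by living cells. The homogeneous, nonlytic format allowed repeated reads at 0, 8, 16, 24, 32 and 40 h of compound exposure.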

[5] = qHTS RealTime-Glo MT Cell Viability Assay in HEK293 cells - 32 hour (AID 1224868); further: nearly all actives have a fitted effect of over 50% in size; further: potency means the concentration at half of the fitted maximal effect
Procedure, shortened: (§2)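 Homogeneous bioluminescent viability format in HEK293 cells (600 cells/well). Following 5 h at 37 C/5% CO2, 23 nL compound was pintooled; the signal was measured repeatedly during 40 h incubation.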

[6] = A CellTox Green Cytotoxicity Assay to monitor cytotoxicity in HEK293 cells - 0 hour (AID 1224869); further: nearly all actives have a fitted effect of over 50% in size
Procedure, shortened: (§3)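 Dead-cell fluorescence measured kinetically: asymmetric cyanine dye, HEK293, 600 cells/well, 5 h settle, 23 nL cpd/DMSO, 37 C, reads 0–40 h every 8 h.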

[7] = qHTS RealTime-Glo MT Cell Viability Assay in HepG2 cells - 40 hour (AID 1224870); further: nearly all actives have a fitted effect of over 50% in size; further: potency means the concentration at half of the fitted maximal effect
Procedure, shortened: (§4)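 HepG2 cells (600/well) mixed with RealTime-Glo MT reagent, settled 5 h at 37 C/5% CO2 before compound addition. Nonlytic NanoLuc luminescence from viable-cell prosubstrate reduction read repeatedly during 40 h treatment at 37 C.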

[8] = A CellTox Green Cytotoxicity Assay to monitor cytotoxicity in HEK293 cells - 40 hour (AID 1224871); further: nearly all actives have a fitted effect of over 45% in size; further: potency means the concentration at half of the fitted maximal effect
Procedure, shortened: as §3

[9] = qHTS RealTime-Glo MT Cell Viability Assay in HEK293 cells - 16 hour (AID 1224872); further: nearly all actives have a fitted effect of over 50% in size; further: potency means the concentration at half of the fitted maximal effect
Procedure, shortened: as §2

[10] = qHTS RealTime-Glo MT Cell Viability Assay in HepG2 cells - 8 hour (AID 1224873); further: nearly all actives have a fitted effect of over 55% in size
Procedure, shortened: as §4

[11] = qHTS RealTime-Glo MT Cell Viability Assay in HEK293 cells - 40 hour (AID 1224874); conditions: RealTime-Glo luminescence; max response: hits give low values; further: nearly all actives have a fitted effect of over 50% in size; further: potency means the concentration at half of the fitted maximal effect
Procedure, shortened: (§5)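 600 HEK293 cells per well, dispensed already mixed with RealTime-Glo MT reagents. Compound dosing came 5 h later. The same wells were read for luminescence at 0, 8, 16, 24, 32 and 40 h of exposure at 37 C.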

[12] = A CellTox Green Cytotoxicity Assay to monitor cytotoxicity in HEK293 cells - 24 hour (AID 1224875); further: nearly all actives have a fitted effect of over 45% in size; further: potency means the concentration at half of the fitted maximal effect
Procedure, shortened: as §3

[13] = qHTS RealTime-Glo MT Cell Viability Assay in HepG2 cells - 32 hour (AID 1224877); further: nearly all actives have a fitted effect of over 55% in size; further: potency means the concentration at half of the fitted maximal effect
Procedure, shortened: as §1

[14] = A CellTox Green Cytotoxicity Assay to monitor cytotoxicity in HepG2 cells - 24 hour (AID 1224878); further: nearly all actives have a fitted effect of over 45% in size; further: potency means the concentration at half of the fitted maximal effect
Procedure, shortened: (§6)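 First, HepG2 cells (600/well) mixed with reagent were plated; second, after 5 h at 37 C they received compounds via pintool; third, fluorescence was measured at 0 h through 40 h at 8 h intervals.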

[15] = A CellTox Green Cytotoxicity Assay to monitor cytotoxicity in HepG2 cells - 40 hour (AID 1224879); further: nearly all actives have a fitted effect of over 40% in size; further: potency means the concentration at half of the fitted maximal effect
Procedure, shortened: as §6

[16] = qHTS RealTime-Glo MT Cell Viability Assay in HEK293 cells - 0 hour (AID 1224880); further: top concentration of the series differs between compounds; nearly all actives have a fitted effect of over 45% in size
Procedure, shortened: as §5

[17] = qHTS assay to identify small molecule antagonists of the estrogen related receptor (ERR) signaling pathway from Tox21 library (AID 1224848); further: nearly all actives have a fitted effect of over 50% in size; further: potency means the concentration at half of the fitted maximal effect
Procedure, shortened: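 Compounds dissolved in DMSO are pin-transferred onto ERR reporter cells (2,000 per well) that have settled for 6 h at 37 C. Plates then incubate 18 h at 37 C before ONE-Glo luciferase reagent and a luminescence read 30 min later.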

[18] = qHTS assay to identify small molecule agonists of the hypoxia (HIF-1) signaling pathway (AID 1224846; active means well fitted activation curve with a large enough effect in the signal ratio in the repeat runs, not every such curve was filed as active; the % refers to the signal ratio)
Procedure, shortened: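 Agonist mode reporter screen. ME-180 cells stably expressing bla under HRE control received test compounds in DMSO for 17 hrs (37C, 5% CO2), and beta-lactamase activity was then detected with the CCF4-AM FRET substrate.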

[19] = A CellTox Green Cytotoxicity Assay to monitor cytotoxicity in HepG2 cells - 16 hour (AID 1224876); further: nearly all actives have a fitted effect of over 45% in size; further: potency means the concentration at half of the fitted maximal effect
Procedure, shortened: as §6

[20] = qHTS assay to identify small molecule agonists of the estrogen related receptor (ERR) signaling pathway from Tox21 library (AID 1224849; calls by dose curve; further: nearly all actives have a fitted effect of over 15% in size); conditions: ERR reporter cell line, ONE-Glo luciferase, 18 h; at 92.4 µM (top of the series) unless noted
Procedure, shortened: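 Quantitative HTS in agonist format: NTP ERR cell line, compounds transferred in DMSO after 6 h plating, 18 h incubation at 37 C, ONE-Glo luminescence endpoint.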

## O=C(N[C@H]1N=C(c2ccccc2F)c2cccc3c2N(CC3)C1=O)c1cc2ccccc2[nH]1
[1]
  Potency: inactive
[2]
  Potency: inactive
[3]
  Potency: inactive
[4]
  Potency: inactive
[5]
  Potency: inactive
[6]
  Potency: inactive
[7]
  Potency: inactive
[8]
  Potency: inactive
[9]
  Potency: inactive
[10]
  Potency: inactive
[11]
  max response: -4.67%
[12]
  Potency: inactive
[13]
  Potency: inactive
[14]
  Potency: inactive
[15]
  Potency: inactive
[16]
  Potency: inactive

## C[C@@H]1CC2=CC(=O)CC[C@@H]2[C@H]2CC[C@@]3(C)[C@@H](CC[C@]3(C)O)[C@@H]21
[1]
  Potency: inactive
[2]
  Potency: inactive
[3]
  Potency: inactive
[17]
  Potency: 23700 nM (active)
[4]
  Potency: inactive
[6]
  Potency: inactive
[7]
  Potency: inactive
[8]
  Potency: inactive
[10]
  Potency: inactive
[12]
  Potency: inactive
[13]
  Potency: inactive
[15]
  Potency: inactive

## COC(=O)c1cc(Oc2ccc(Cl)cc2Cl)ccc1[N+](=O)[O-]
[1]
  Potency: inactive
[2]
  Potency: inactive
[18]
  Potency: inactive
[4]
  Potency: inactive
[6]
  Potency: inactive
[7]
  Potency: inactive
[8]
  Potency: inactive
[10]
  Potency: inactive
[12]
  Potency: inactive
[19]
  Potency: inactive
[13]
  Potency: inactive
[15]
  Potency: inactive

## C[C@]12CC[C@H]3[C@@H](CCC4=CC(=O)CC[C@@H]43)[C@@H]1CC[C@@H]2OC(=O)CCc1ccco1
[1]
  Potency: inactive
[2]
  Potency: inactive
[18]
  Potency: inactive
[4]
  Potency: inactive
[5]
  Potency: inactive
[6]
  Potency: inactive
[7]
  Potency: inactive
[9]
  Potency: inactive
[10]
  Potency: inactive
[11]
  max response: -8.1%
[19]
  Potency: inactive
[13]
  Potency: inactive
[14]
  Potency: inactive
[15]
  Potency: inactive

## c1ccc2nc(N3CCNCC3)ccc2c1
[1]
  Potency: inactive
[2]
  Potency: inactive
[3]
  Potency: inactive
[4]
  Potency: inactive
[5]
  Potency: inactive
[6]
  Potency: inactive
[7]
  Potency: inactive
[8]
  Potency: inactive
[9]
  Potency: inactive
[10]
  Potency: inactive
[11]
  max response: -17.1%
[12]
  Potency: inactive
[13]
  Potency: inactive
[14]
  Potency: inactive

## CN1CCc2cc3c(cc2C1O)OCO3 (stereo not drawn)
[1]
  Potency: inactive
[2]
  Potency: inactive
[3]
  Potency: inactive
[17]
  Potency: inactive
[4]
  Potency: inactive
[5]
  Potency: inactive
[6]
  Potency: inactive
[7]
  Potency: inactive
[8]
  Potency: inactive
[9]
  Potency: inactive
[10]
  Potency: inactive
[11]
  max response: 1.96%
[12]
  Potency: inactive
[19]
  Potency: inactive
[13]
  Potency: inactive
[14]
  Potency: inactive
[15]
  Potency: inactive
[16]
  Potency: inactive

## CC(C)N(C(=O)SC/C(Cl)=C/Cl)C(C)C
[1]
  Potency: inactive
[2]
  Potency: inactive
[18]
  Potency: inactive
[4]
  Potency: inactive
[5]
  Potency: inactive
[6]
  Potency: inactive
[7]
  Potency: inactive
[8]
  Potency: 43900 nM (active)
[10]
  Potency: inactive
[11]
  max response: -22.2%
[12]
  Potency: inactive
[19]
  Potency: inactive
[13]
  Potency: inactive
[14]
  Potency: inactive
[15]
  Potency: inactive
[16]
  Potency: inactive

## COP(=S)(OC)Oc1ccc([N+](=O)[O-])c(C)c1
[1]
  Potency: inactive
[2]
  Potency: inactive
[3]
  Potency: inactive
[4]
  Potency: inactive
[5]
  Potency: inactive
[6]
  Potency: inactive
[7]
  Potency: inactive
[8]
  Potency: inactive
[9]
  Potency: inactive
[10]
  Potency: inactive
[11]
  max response: -0.352%
[12]
  Potency: inactive
[13]
  Potency: inactive
[14]
  Potency: inactive
[15]
  Potency: inactive
[16]
  Potency: inactive

## COC(=O)c1ccccc1S(=O)(=O)NC(=O)Nc1nc(C)nc(OC)n1
[1]
  Potency: inactive
[2]
  Potency: inactive
[18]
  Potency: inactive
[4]
  Potency: inactive
[5]
  Potency: inactive
[6]
  Potency: inactive
[7]
  Potency: inactive
[8]
  Potency: inactive
[9]
  Potency: inactive
[10]
  Potency: inactive
[12]
  Potency: inactive
[19]
  Potency: inactive
[13]
  Potency: inactive
[14]
  Potency: inactive
[15]
  Potency: inactive
[16]
  Potency: inactive

## CC(Cl)CCl (stereo not drawn)
[1]
  Potency: inactive
[2]
  Potency: inactive
[18]
  Potency: inactive
[4]
  Potency: inactive
[5]
  Potency: inactive
[6]
  Potency: inactive
[7]
  Potency: inactive
[8]
  Potency: inactive
[9]
  Potency: inactive
[10]
  Potency: inactive
[12]
  Potency: inactive
[19]
  Potency: inactive
[13]
  Potency: inactive
[14]
  Potency: inactive
[15]
  Potency: inactive
[16]
  Potency: inactive

## Oc1cc(Cl)c(Cl)c(Cl)c1Cl
[1]
  Potency: inactive
[2]
  Potency: inactive
[3]
  Potency: 49300 nM (active)
[4]
  Potency: inactive
[5]
  Potency: 47800 nM (active)
[6]
  Potency: inactive
[7]
  Potency: inactive
[8]
  Potency: inactive
[10]
  Potency: inactive
[11]
  Potency: 47800 nM (active)
[12]
  Potency: inactive
[19]
  Potency: inactive
[13]
  Potency: inactive
[14]
  Potency: inactive
[16]
  Potency: inactive

## CCC[CH2][Sn]([CH2]CCC)([O]C(C)=O)[O]C(C)=O
[1]
  Potency: 986 nM (active)
[2]
  Potency: 906 nM (active)
[17]
  Potency: 61.7 nM (active)
[20]
  activity change, positive = activation: -79.9%
[4]
  Potency: 278 nM (active)
[5]
  Potency: 78.3 nM (active)
[6]
  Potency: inactive
[7]
  Potency: 175 nM (active)
[8]
  Potency: 278 nM (active)
[9]
  Potency: 87.9 nM (active)
[10]
  Potency: inactive
[11]
  Potency: 69.8 nM (active)
[12]
  Potency: 1240 nM (active)
[19]
  Potency: 1240 nM (active)
[13]
  Potency: 221 nM (active)
[14]
  Potency: 312 nM (active)
[15]
  Potency: 248 nM (active)
[16]
  Potency: inactive

## CC1(C)C(C=C(Cl)Cl)C1C(=O)OC(C#N)c1ccc(F)c(Oc2ccccc2)c1 (stereo not drawn)
[1]
  Potency: inactive
[2]
  Potency: inactive
[3]
  Potency: inactive
[4]
  Potency: inactive
[5]
  Potency: inactive
[6]
  Potency: inactive
[7]
  Potency: inactive
[8]
  Potency: inactive
[11]
  max response: -18.6%
[12]
  Potency: inactive
[19]
  Potency: inactive
[13]
  Potency: inactive
[14]
  Potency: inactive
[15]
  Potency: inactive

## CC(C)C(Nc1ccc(C(F)(F)F)cc1Cl)C(=O)OC(C#N)c1cccc(Oc2ccccc2)c1 (stereo not drawn)
[1]
  Potency: inactive
[2]
  Potency: inactive
[3]
  Potency: inactive
[4]
  Potency: inactive
[5]
  Potency: inactive
[6]
  Potency: inactive
[7]
  Potency: inactive
[8]
  Potency: inactive
[10]
  Potency: inactive
[11]
  max response: -20.4%
[12]
  Potency: inactive
[19]
  Potency: inactive
[13]
  Potency: inactive
[14]
  Potency: inactive
[15]
  Potency: inactive
[16]
  Potency: inactive
